# High-throughput results from PubChem.
# Hits are enriched below; roughly 11% of the tested compounds scored in any of these assays.
# IMPase Li cell = cell-permeable IMPase inhibitors with lithium potentiation; CHO-M1 cells, IP1 TR-FRET (IP-One), carbachol + lithium; Potency, µM (series often up to 59.4 µM), without a hit: at the highest dose activity, negative = IMPase inhibition, actives largely listed as inhibitors; 210,000 compounds, 0.35% hits;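 also: IP1 builds up when IMPase is blocked and the TR-FRET signal falls; potency is read from the fitted curve at half-maximal effect; plate controls were basal vehicle for no effect and high inhibitor control for full effect; nearly all actives have a fitted effect of over 50% in size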
#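 Lithium-sensitised IP1 accumulation assay; M1-expressing CHO cells treated 30 min at 37C with compound. Competitive antibody detection by time-resolved FRET followed a 10 min room-temperature lysis step.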
# ALDH1A1 block = inhibitors of human aldehyde dehydrogenase 1A1 | Potency, µM (highest dose often 75.3 µM), for the others: at the highest dose activity, negative = inhibition, most hits filed as inhibitors | P00352 | 220,000 compounds, 7.3% hits | Purified ALDH1A1, NADH fluorescence, propionaldehyde substrate; active = well fitted inhibition curve with a large enough effect, not every such curve was filed as active; inconclusive = small, poorly fitted or top-dose-only effect, or another doubt; inactive = no such curve, though single readings can be large or run the other way;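 also: potency is read from the fitted curve at half-maximal effect; plate controls were no enzyme wells and a reference inhibitor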
# HPGD block = inhibitors of human 15-hydroxyprostaglandin dehydrogenase (HPGD); 150,000 compounds, 4.3% hits; AID 894; purified HPGD, NADH fluorescence kinetic, PGE2 substrate; Potency, µM, for the others: at the top dose activity change, negative = inhibition, actives largely listed as inhibitors; active = well fitted inhibition curve with a large enough effect, not every such curve was filed as active; inconclusive = small, poorly fitted or top-dose-only effect, or another doubt; inactive = no such curve, though single readings can be large or run the other way; also: potency is read from the fitted curve at half-maximal effect
#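 NADH formation kinetics: reaction with 30 uM PGE2 and 1 mM NAD+ (final), 20 nM enzyme, Tris-HCl pH 8 with Tween 20, after 15 min compound preincubation at room temperature. Fluorescence change, last versus first of five reads.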
# ALOX12 inhib = 12-hLO (ALOX12) enzyme inhibition. 150,000 compounds, 0.12% hits. purified 12-hLO, xylenol orange hydroperoxide absorbance. Potency, µM (highest dose often 57.1 µM), inactives show at the top dose activity change, negative = inhibition, most hits filed as inhibitors; also: potency is read from the fitted curve at half-maximal effect; nearly all actives have a fitted effect of over 55% in size
# Target sequence (P18054 whole entry, looked up): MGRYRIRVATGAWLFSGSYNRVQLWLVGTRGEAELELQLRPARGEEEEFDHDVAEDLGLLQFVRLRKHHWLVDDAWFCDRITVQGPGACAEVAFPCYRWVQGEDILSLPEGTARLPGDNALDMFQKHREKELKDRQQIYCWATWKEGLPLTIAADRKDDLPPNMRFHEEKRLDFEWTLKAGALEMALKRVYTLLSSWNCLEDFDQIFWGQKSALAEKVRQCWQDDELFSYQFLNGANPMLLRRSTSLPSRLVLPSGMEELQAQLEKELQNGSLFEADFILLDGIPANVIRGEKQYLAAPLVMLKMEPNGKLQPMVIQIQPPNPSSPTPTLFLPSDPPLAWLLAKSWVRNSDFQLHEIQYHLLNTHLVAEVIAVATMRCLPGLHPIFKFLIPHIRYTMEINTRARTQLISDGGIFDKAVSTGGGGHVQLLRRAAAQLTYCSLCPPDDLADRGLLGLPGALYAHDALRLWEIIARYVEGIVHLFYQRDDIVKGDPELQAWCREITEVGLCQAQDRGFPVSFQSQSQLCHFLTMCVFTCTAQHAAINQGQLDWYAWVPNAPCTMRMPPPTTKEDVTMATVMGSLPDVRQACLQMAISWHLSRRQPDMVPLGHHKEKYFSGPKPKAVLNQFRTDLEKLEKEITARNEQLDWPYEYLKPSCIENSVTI
#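 150 nM 12hLO, 25 mM Hepes pH 7.0 + 0.01% Triton X-100; cpd preinc 15 min RT; 40 uM arachidonic acid, 30 min RT; Fe-XO 30 min; A573/A405 ratio as read-out.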
# IMPase cell inh = IMPase inhibition in cells. P97697. CHO-M1 cells, IP1 accumulation, HTRF TR-FRET ratio. inhibition (IP1 accumulation), % at 46.1 µM. 120,000 tested, under 10 active. AID 901; active = well fitted curve in the direction sought with a large enough effect in the signal ratio, not every such curve was filed as active; inconclusive = small, poorly fitted or top-dose-only effect, or a change in a side signal; inactive = no such curve, though single readings can be large or run the other way; the % refers to the signal ratio;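 also: cells stimulated with carbachol in lithium chloride buffer; plate controls were DMSO basal wells for no effect and reference inhibitor wells for full effect; higher means more IMPase inhibition seen as more IP1 and lower FRET ratio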
#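 In this qHTS, compounds (final up to 46 uM) act on CHO-M1 cells that are then activated through the M1 receptor with carbachol, in pH 7.4 buffer containing 50 mM LiCl, for 30 min. IP1 accumulation is quantified by the IP-One immunoassay.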
# PNC inhibitor = inhibitors of perinucleolar compartment assembly; 140,000 compounds, 3.1% hits; PC3M PTB-GFP, PNC prevalence imaging, 16 h; active compounds read low; activity change (PNC), negative = inhibition, % at 10 µM;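 active = readout at or below -70, meaning at least 70% loss of cells showing the perinucleolar compartment, a nuclear body marking cancer cells; inconclusive = readout between -30 and a set limit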;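 also: plate controls were DMSO wells for no effect and camptothecin positive control wells for full effect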
#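 Read-out is percentage of cells bearing a perinucleolar compartment, from automated 20x imaging of fixed, Hoechst-stained PC3M PTB-GFP cells. Cells were seeded 4 h, then exposed 16 h to compound (23 nl of library stock) in duplicate plates.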
# * marks the source's active call; other numbers are inactive results; ? = inconclusive; · = not tested or not shown; [ ] = dose if it differs, or a comment. Unless noted, calls follow the shape of the dose curve; as a rule, active = well fitted curve in the direction sought with a large enough effect; inconclusive = small, poorly fitted or top-dose-only effect, or another doubt; inactive = no such curve, though single readings can be large; an effect the other way counts as inactive or inconclusive. Unless noted, % is scaled to controls: 0 for no effect and ±100 for the full control effect.
SMILES,IMPase Li cell,ALDH1A1 block,HPGD block,ALOX12 inhib,IMPase cell inh,PNC inhibitor
CCOC(=O)c1ccc(N2C(=O)CC(Nc3ccc(CCO)cc3)C2=O)cc1 (stereo unspecified),14.8%[38.3 µM],15.8µM*,-23.4%,-4.0%,-3.6,34.7
CCCc1noc2c1/C(=N\O)CC(CC(C)SCC)C2 (stereo unspecified),12.0%,?,8.91µM*,-23.4%,19.1,?
CCOc1ccc(C(=O)Nc2ccc(NC(=O)c3ccco3)c(Cl)c2)cc1Cl,-10.5%[38.3 µM],?,?,-0.9%,-29.5,28.1
Cc1nn(-c2ccccc2)c(C)c1C(=O)Nc1ccc(N2CCOCC2)cc1,7.1%,-5.3%,·,·,·,·
CCOc1ccccc1NC(=O)Cn1nnc(C(=O)Nc2ccccc2Cl)c1N,?,7.5%,-2.5%,0.2%,1.6,?
C[N+](C)(C)CCN(Cc1cccs1)c1ccccn1,1.3%,3.9%[13.5 µM],-13.8%,-4.8%[11.4 µM],·,·
COc1ccc(S(=O)(=O)N2CCN(C(=O)c3c(C)nn(-c4ccccc4)c3Cl)CC2)cc1,30.1%[38.3 µM],31.6µM*,-16.3%,-13.6%,9.2,-7.9
Oc1ccc(/C=N/n2cnn(Cc3ccccc3Cl)c2=S)c(O)c1,1.7%,20µM*,20µM*,-1.7%,·,-0.8
Cc1cccc(OCCCC(=O)NC(C)C)c1,-1.0%[38.3 µM],2.7%,-13.7%,-2.8%,4.1,-80.2*
COc1ccccc1-c1cc(C(=O)Nc2ccc(F)cc2F)no1,8.91µM*,?,?,-3.2%,?,-27.1
COc1ccc(S(=O)(=O)Nc2cccc(F)c2C)cc1C(=O)N1CCOCC1,-5.5%,12.5%,·,·,·,·
OCCN1CC(O)C(O)C(O)C1CO (stereo unspecified),9.9%,6.3%,-10.7%,-2.5%,·,·
CCOC(=O)c1sc2nc(Cc3ccc(Cl)cc3)[nH]c(=S)c2c1C,7.94µM*,14.2%,·,·,·,·
CC1CCN(c2[nH]c(=S)c(C#N)c3c2CCCC3)CC1,?,10µM*,11.2µM*,-11.7%,-28.4,?
CCCCCCCCCCCCC(C(=O)O)C(C)C(=O)O (stereo unspecified),22.1%,4.7%,-18.8%,-5.2%,·,·
Cc1c(NC(=O)CSc2nnc3c4ccccc4n(CCc4ccccc4)c3n2)c(=O)n(-c2ccccc2)n1C,29.4%[38.3 µM],?,-3.7%,3.0%,-1.0,-89.7*
N/C(=N\OC(=O)c1cccc2ccccc12)c1ccc(Br)cc1,10.7%,?,?,-1.1%,·,?
COc1ccc(C(=O)OC2CC3CC[C@H](C2)N3C(C)=O)cc1OC (stereo partly specified),8.9%,8.7%,-0.2%,·,·,·
CS(=O)(=O)Nc1ccc(C(=O)NCC2CCCO2)cc1 (stereo unspecified),26.4%[38.3 µM],6.5%,-10.8%,4.1%,-1.7,-24.5
O=C(c1csnn1)N1CCC2(CCCN(c3ccc(-c4ccccc4)cc3)C2)CC1,1.6%,-12.9%,-12.7%,-9.9%,·,·
Cc1ccc(C2(C)NC(=O)N(CC(=O)NC(=O)NC3CCCC3)C2=O)cc1 (stereo unspecified),17.2%[38.3 µM],-6.9%,-3.6%,-3.0%,-2.4,11.6
O=C(CN1CCN(S(=O)(=O)c2ccc(Br)cc2)CC1)N/N=C/c1cc([N+](=O)[O-])ccc1Cl,-6.2%,?,-9.0%,4.0%,·,4.0
N#C/C(=C(/O)COC(=O)CSc1ccc2ccccc2c1)c1nc2ccccc2[nH]1,-7.0%,-2.9%,-16.2%,-0.5%,-5.7,-80.4*
CC(=O)C1C(=O)C=C(c2ccco2)CC1c1ccccc1 (stereo unspecified),21.3%[38.3 µM],25.1µM*,-25.9%,-20.6%,?,3.6
COCCn1c(=O)c(C)nc2cnc(Oc3cccc(Cl)c3)nc21,-3.6%,?,·,·,·,·
SMILES,IMPase Li cell,ALDH1A1 block,HPGD block,ALOX12 inhib,IMPase cell inh,PNC inhibitor
Cc1c(Cl)cccc1NC(=O)C(C)N(c1ccccc1)S(C)(=O)=O (stereo unspecified),·,·,·,·,6.6,·
Cc1ccc(Nc2nnc(SCC(=O)Nc3cccc(S(=O)(=O)N4CCCCC4)c3)s2)cc1,4.4%,-4.7%,-11.8%,-6.2%,3.7,-7.2
CCOC(=O)c1cc(NC(=O)c2ccccc2)c(=O)oc1C(F)(F)F,9.7%,-3.5%,·,·,·,·
COc1ccc(-c2ccc(-c3nc4c(c(=O)[nH]c(=O)n4Cc4ccccc4)n3C)o2)c([N+](=O)[O-])c1,-5.3%,1.0%,28.2µM*,-0.9%,·,-8.0
CCOc1ccc(C(=O)Nc2ccc3oc(-c4cccnc4)nc3c2)cc1,·,·,·,·,6.6,·
NS(=O)(=O)c1ccc(CCNCC(=O)NC2CC2)cc1,·,-4.9%,·,·,·,·
COc1ccc(-c2cc(N)n(S(=O)(=O)c3c(F)c(F)c(F)c(F)c3F)n2)cc1OC,12.1%[38.3 µM],31.6µM*,-20.9%,-20.4%,1.1,-21.8
O=C(COC(=O)c1ccc([N+](=O)[O-])s1)NC(=O)NCc1ccccc1,-17.2%,7.08µM*,·,·,·,·
Cc1cc(Cl)c(OCCN2C(=O)NC(C)(C)C2=O)c(Br)c1,-2.5%[38.3 µM],1.8%,-2.2%,-0.8%,4.1,-5.1
O=S(=O)(Nc1nc2ccccc2nc1N1CCc2ccccc2C1)c1ccc(Cl)cc1,1.2%,?,-18.9%,-0.5%,·,50.7
COc1cc2cc(CN(Cc3nnnn3C3CCCC3)C3CCCC3)c(=O)[nH]c2cc1OC,-14.5%[38.3 µM],-3.1%,-13.8%,-1.2%,-7.8,?
COc1ccc(OC2C=CC(c3ccccc3)OC2CO)c(C(C)(C)C)c1 (stereo unspecified),·,13.5%[13.5 µM],·,·,·,·
COc1ccc(CCNC(=O)c2ccc(-c3cccc([N+](=O)[O-])c3)o2)cc1OC,13.6%,12.6µM*,·,·,·,·
COc1ccccc1CNC(=O)c1ccc(-c2ccccc2Cl)o1,19.3%,14.1µM*,-39.7%,-7.9%,·,35.3
Cc1cc(C)c(S(=O)(=O)N2CCN(C(=O)N(C)C)CC2)c(C)c1,-19.1%,4.47µM*,·,·,·,·
CC1=CC(C)(C(Cl)Cl)C(C)=CC1=O (stereo unspecified),-5.5%,4.7%,-18.9%,-7.0%,-3.8,-100.0*
CCn1cnc2c1c(=O)n(Cc1nnc3n1-c1ccccc1SC3)c(=O)n2Cc1ccccc1,54.6%[38.3 µM],-1.9%,-9.1%,6.3%,20.1,33.7
COc1ccc(COC(=O)N/N=C2/C[C@@H](O)[C@@H](O)[C@@H]3[C@@H]4C(=O)N(Cc5ccccc5)C(=O)[C@H]4CC[C@@H]23)cc1,·,9.3%[13.5 µM],·,·,·,·
CCn1c(CCC(=O)Nc2nc3c(s2)CCCC3)nc2cc(S(=O)(=O)N(C)C)ccc21,15.0%[38.3 µM],15.8µM*,-7.4%,-0.7%,3.3,-4.4
CCc1ccc2c(c1)[C@H]1OCC[C@H]1[C@@H](c1cccs1)N2,5.2%,-1.6%,-19.5%,0.1%,·,-109.0*
N#CCCn1c(=O)c(CCc2ccccc2)nc2cnc(Oc3cccc(Cl)c3)nc21,6.6%,10µM*,0.2%,-6.4%,·,·
CCOc1cc(C2NC(=O)NC(O)(C(F)(F)F)C2C(=O)c2ccc(OC)cc2)ccc1O (stereo unspecified),4.2%[38.3 µM],5.62µM*,-11.8%,-16.4%,2.6,-1.2
COc1ccc(-c2noc(=O)n2CC(=O)N2CCC(Cc3ccccc3)CC2)cc1,2.0%,25.1µM*,·,·,·,·
COc1ccc(-c2csc(NC(=O)COc3ccc(N(C)S(=O)(=O)c4ccc(C)cc4)cc3)n2)cc1,5.4%,-2.9%,-12.7%,-0.9%,·,-13.4
NC(=O)C1CCN(C(=O)c2ccc3c(=O)n(Cc4ccco4)c(SCC(=O)c4ccccc4)nc3c2)CC1,11.5%,14.1µM*,·,·,·,·
